Results: the supplement of paper PMC10849652
The full data set covers some 7,900 targets. This sample favours those with a hit. About 0.6% of all pairs of compound and target were hits. Values without a mark were called inactive.

Assays:
Assay in all cases: log2 fold change, soluble protein after heating vs DMSO (PISA); higher = thermal stabilisation; K562 cells, 10 uM, 30 min; active = over 0.2 and 3.5 SD of the protein, either way, in both replicates (recomputed)
[1] = compound: Cc1ccc(NC(=O)c2ccc(CN3CC[C@H](N(C)C)C3)c(C(F)(F)F)c2)cc1Nc1nccc(-c2cncnc2)n1 [bafetinib]
Method in brief: (§1)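 K562 cells at 2×10^6 cells/mL were given 10 μM compound for 30 min. Aliquots then went through 3 min of heating across 48°C-58°C, were pooled, and were extracted in PBS with 0.5% NP-40 at 4°C, and the supernatant after 21,000xg for 90 min was quantified by TMTpro 16plex LC-MS/MS with channel sums equalised. Thermal stability relative to control samples, from duplicates, is given as log2 fold change.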

[2] = compound: Cc1cccc(CC(=O)N2CCc3c2ccc(-c2cn(C)c4ncnc(N)c24)c3F)n1
Method in brief: as §1

[3] = compound: Cc1cn(-c2cc(NC(=O)c3ccc(C)c(Nc4nccc(-c5cccnc5)n4)c3)cc(C(F)(F)F)c2)cn1 [nilotinib]
Method in brief: as §1

[4] = compound: Cc1nc(Nc2n[nH]c3c2CN(C(=O)N[C@H](CN(C)C)c2ccccc2)C3(C)C)c2sccc2n1
Method in brief: as §1

[5] = compound: Cc1nc(Nc2ncc(C(=O)Nc3c(C)cccc3Cl)s2)cc(N2CCN(CCO)CC2)n1 [dasatinib]
Method in brief: as §1

[6] = compound: Cc1ncc(-c2ccnc(Nc3ccc(S(C)(=O)=O)cc3)n2)n1C(C)C
Method in brief: as §1

[7] = compound: Cn1cc(-c2ccc3c(c2)CCN3C(=O)Cc2cccc(C(F)(F)F)c2)c2c(N)ncnc21
Method in brief: as §1

[8] = compound: Cn1cc(-c2ccc3nnc(C(F)(F)c4ccc5ncccc5c4)n3n2)cn1
Method in brief: as §1

[9] = compound: Cn1cncc1[C@@](N)(c1ccc(Cl)cc1)c1ccc2c(c1)c(-c1cccc(Cl)c1)cc(=O)n2C [tipifarnib]
Method in brief: as §1

[10] = compound: FC(F)(F)c1ccc(/C=C/c2nc(COc3ccc(CCCCn4ccnn4)cc3)co2)cc1 [mubritinib]
Method in brief: as §1

[11] = compound: NC(=O)Nc1cc(-c2cccc(F)c2)sc1C(=O)N[C@H]1CCCNC1
Method in brief: as §1

[12] = compound: NC(=O)c1cnc(N[C@@H]2CCCC[C@@H]2N)nc1Nc1cccc(-n2nccn2)c1
Method in brief: as §1

[13] = compound: NC1(c2ccc(-c3nc4ccn5c(=O)[nH]nc5c4cc3-c3ccccc3)cc2)CCC1
Method in brief: as §1

[14] = compound: NCC(=O)Nc1ccc(-n2nc(C(F)(F)F)cc2-c2ccc3c(ccc4ccccc43)c2)cc1
Method in brief: as §1

[15] = compound: Nc1ccccc1NC(=O)c1ccc(CNC(=O)OCc2cccnc2)cc1 [entinostat]
Method in brief: as §1

[16] = compound: O=C(CCCCCCC(=O)Nc1ccccc1)NO [vorinostat]
Method in brief: as §1

[17] = compound: O=C(CCCCCCNC(=O)c1cnc(N(c2ccccc2)c2ccccc2Cl)nc1)NO [citarinostat]
Method in brief: as §1

[18] = compound: O=C(O)c1ccc2c(c1)nc(Nc1cccc(Cl)c1)c1ccncc12 [silmitasertib]
Method in brief: as §1

[19] = compound: O=C1NC(=O)C(c2cnc3ccccn23)=C1c1cn2c3c(cc(F)cc13)CN(C(=O)N1CCCCC1)CC2
Method in brief: as §1

[20] = compound: c1cc(OCCN2CCCCC2)cc(-c2n[nH]c3ccc(-c4nnc[nH]4)cc23)c1
Method in brief: as §1

Chain of UniProt P29083 (P29083 whole entry, looked up): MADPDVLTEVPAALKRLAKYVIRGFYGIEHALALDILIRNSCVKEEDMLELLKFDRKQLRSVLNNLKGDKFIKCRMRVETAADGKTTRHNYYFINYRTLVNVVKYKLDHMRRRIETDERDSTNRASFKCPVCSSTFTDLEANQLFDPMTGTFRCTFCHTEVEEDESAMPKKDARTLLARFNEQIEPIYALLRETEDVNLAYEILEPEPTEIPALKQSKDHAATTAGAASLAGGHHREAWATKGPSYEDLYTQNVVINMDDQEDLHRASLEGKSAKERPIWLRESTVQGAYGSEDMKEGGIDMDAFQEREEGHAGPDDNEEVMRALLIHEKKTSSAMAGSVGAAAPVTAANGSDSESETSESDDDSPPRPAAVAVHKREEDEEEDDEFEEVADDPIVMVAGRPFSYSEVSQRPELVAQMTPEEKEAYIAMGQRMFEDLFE
Chain of UniProt P62879 (P62879 whole entry, looked up): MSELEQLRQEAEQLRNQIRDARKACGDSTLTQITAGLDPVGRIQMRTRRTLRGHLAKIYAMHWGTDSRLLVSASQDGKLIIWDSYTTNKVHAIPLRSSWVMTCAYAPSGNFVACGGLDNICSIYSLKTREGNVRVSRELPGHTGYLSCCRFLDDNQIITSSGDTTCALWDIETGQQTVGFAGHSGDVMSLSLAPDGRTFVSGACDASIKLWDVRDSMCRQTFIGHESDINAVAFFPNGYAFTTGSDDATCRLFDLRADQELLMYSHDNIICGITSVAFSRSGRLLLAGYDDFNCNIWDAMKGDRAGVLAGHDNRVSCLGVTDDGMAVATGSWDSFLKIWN
Chain of UniProt P08236 (P08236 whole entry, looked up): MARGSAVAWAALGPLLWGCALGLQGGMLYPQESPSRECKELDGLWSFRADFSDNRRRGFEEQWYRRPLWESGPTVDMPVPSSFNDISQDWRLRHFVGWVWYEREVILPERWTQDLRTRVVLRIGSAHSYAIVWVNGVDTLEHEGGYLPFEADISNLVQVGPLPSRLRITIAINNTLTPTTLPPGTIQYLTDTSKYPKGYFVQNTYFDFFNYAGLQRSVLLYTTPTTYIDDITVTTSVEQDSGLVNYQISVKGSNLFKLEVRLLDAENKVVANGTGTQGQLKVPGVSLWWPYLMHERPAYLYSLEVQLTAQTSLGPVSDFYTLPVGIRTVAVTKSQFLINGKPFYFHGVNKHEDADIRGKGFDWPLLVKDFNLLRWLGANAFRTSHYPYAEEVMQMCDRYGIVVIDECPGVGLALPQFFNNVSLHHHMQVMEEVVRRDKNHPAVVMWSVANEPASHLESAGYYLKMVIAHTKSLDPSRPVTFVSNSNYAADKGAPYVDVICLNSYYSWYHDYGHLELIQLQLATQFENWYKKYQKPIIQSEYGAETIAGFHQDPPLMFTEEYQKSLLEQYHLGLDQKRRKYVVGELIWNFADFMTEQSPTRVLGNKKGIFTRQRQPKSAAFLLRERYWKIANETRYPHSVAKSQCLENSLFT
Chain of UniProt P05114 (P05114 whole entry, looked up): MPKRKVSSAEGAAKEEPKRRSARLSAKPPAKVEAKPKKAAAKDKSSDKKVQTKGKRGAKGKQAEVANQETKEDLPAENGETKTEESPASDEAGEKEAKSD
Chain of UniProt P49448 (P49448 whole entry, looked up): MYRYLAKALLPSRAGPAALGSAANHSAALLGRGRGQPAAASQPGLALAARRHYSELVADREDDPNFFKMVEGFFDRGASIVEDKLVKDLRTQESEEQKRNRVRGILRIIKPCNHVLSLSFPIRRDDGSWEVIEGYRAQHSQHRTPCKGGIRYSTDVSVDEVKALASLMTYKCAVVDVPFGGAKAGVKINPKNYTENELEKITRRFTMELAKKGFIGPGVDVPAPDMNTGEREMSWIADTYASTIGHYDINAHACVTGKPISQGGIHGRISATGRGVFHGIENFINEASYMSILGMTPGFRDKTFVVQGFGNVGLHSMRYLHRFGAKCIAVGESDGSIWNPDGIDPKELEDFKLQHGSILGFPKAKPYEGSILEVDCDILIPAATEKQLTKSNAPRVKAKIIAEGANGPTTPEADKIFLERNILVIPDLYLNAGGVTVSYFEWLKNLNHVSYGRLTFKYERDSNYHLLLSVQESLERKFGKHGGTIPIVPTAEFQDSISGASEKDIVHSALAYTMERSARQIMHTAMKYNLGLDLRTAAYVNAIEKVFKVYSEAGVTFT
Chain of UniProt P09105 (P09105 whole entry, looked up): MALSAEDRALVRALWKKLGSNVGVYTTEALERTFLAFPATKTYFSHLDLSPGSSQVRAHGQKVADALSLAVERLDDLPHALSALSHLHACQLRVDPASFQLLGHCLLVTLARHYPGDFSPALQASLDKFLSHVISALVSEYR
Chain of UniProt P0CL80 (P0CL80 whole entry, looked up): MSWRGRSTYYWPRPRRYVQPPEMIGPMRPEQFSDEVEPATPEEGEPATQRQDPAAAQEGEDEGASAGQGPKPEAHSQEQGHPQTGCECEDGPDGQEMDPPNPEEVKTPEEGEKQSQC
Chain of UniProt Q92917 (Q92917 whole entry, looked up): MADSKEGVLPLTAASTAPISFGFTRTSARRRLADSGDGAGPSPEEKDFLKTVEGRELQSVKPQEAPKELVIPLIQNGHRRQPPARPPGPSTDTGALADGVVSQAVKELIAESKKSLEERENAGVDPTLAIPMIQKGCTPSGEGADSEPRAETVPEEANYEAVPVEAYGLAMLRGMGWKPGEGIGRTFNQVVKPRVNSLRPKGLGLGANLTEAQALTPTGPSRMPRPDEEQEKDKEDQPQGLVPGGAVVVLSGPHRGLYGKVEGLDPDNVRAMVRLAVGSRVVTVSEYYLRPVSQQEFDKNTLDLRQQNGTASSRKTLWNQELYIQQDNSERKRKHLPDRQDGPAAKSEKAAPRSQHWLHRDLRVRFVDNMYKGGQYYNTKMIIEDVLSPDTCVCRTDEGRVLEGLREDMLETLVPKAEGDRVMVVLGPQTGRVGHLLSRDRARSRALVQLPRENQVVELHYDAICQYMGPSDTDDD
Chain of UniProt Q96LB3 (Q96LB3 whole entry, looked up): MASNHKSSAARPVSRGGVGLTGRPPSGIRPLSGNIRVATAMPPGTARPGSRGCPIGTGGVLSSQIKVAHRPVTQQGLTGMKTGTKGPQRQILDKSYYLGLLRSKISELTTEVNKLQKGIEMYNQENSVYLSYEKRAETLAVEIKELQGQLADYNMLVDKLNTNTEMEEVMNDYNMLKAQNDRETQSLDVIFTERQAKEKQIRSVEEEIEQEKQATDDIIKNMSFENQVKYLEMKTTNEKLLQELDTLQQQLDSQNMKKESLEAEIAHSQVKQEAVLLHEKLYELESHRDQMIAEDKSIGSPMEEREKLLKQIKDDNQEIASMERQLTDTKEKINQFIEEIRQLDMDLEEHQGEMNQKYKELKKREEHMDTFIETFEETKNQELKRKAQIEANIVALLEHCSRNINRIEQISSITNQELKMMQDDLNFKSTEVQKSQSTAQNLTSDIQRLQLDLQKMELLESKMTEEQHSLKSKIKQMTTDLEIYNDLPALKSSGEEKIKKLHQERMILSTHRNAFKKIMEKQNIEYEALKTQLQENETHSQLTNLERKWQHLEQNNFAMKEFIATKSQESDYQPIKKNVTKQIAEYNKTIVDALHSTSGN
Chain of UniProt P04066 (P04066 whole entry, looked up): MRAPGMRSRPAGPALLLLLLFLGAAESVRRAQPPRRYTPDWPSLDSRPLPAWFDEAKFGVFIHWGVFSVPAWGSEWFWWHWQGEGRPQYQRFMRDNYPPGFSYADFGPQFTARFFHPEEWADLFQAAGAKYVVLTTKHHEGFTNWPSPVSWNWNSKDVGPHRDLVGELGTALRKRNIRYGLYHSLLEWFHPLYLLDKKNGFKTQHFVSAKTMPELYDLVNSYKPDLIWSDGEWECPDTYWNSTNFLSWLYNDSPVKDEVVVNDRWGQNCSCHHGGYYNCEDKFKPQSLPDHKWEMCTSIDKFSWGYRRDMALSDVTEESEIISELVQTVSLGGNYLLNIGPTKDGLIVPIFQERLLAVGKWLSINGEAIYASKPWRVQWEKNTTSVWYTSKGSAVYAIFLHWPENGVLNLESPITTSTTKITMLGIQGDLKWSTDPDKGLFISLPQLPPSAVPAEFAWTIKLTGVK
Chain of UniProt Q9BUP3 (Q9BUP3 whole entry, looked up): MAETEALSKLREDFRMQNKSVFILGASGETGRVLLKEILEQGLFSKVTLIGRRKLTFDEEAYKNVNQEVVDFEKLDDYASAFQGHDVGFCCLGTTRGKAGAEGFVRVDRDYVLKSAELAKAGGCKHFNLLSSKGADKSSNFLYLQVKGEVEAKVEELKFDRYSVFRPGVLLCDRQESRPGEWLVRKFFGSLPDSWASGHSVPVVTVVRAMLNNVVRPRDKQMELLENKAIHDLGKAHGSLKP
Chain of UniProt P15104 (P15104 whole entry, looked up): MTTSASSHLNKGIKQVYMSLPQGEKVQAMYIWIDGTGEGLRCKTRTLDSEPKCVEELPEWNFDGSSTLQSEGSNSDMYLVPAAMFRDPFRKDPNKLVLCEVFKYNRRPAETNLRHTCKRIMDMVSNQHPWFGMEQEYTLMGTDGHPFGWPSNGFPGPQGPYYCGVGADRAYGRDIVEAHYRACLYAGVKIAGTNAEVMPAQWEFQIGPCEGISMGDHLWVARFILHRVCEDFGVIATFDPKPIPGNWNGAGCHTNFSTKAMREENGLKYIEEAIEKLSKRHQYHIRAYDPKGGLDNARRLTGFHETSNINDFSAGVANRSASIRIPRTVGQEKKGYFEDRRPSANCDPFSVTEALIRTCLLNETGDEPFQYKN
Chain of UniProt P69905 (P69905 whole entry, looked up): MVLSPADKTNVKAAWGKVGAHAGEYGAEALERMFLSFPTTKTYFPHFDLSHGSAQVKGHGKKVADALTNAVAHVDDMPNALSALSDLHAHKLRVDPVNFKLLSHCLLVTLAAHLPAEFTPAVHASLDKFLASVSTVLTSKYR

Target	log2 fold change [1]	log2 fold change [2]	log2 fold change [3]	log2 fold change [4]	log2 fold change [5]	log2 fold change [6]	log2 fold change [7]	log2 fold change [8]	log2 fold change [9]	log2 fold change [10]	log2 fold change [11]	log2 fold change [12]	log2 fold change [13]	log2 fold change [14]	log2 fold change [15]	log2 fold change [16]	log2 fold change [17]	log2 fold change [18]	log2 fold change [19]	log2 fold change [20]
HMGN1 (UniProt P05114)	-0.014	-0.012	-0.022	0.057	0.146	0.019	-0.022	-0.048	0.066	-0.049	0	0.024	0.144	0.03	-0.053	-0.048	-0.096	0.037	-0.003	-0.023
GAGE12F (UniProt P0CL80)	-0.092	-0.284 (active)	0.052	-0.085	0.009	-0.015	-0.004	-0.035	0.053	0.085	0.029	-0.013	0.083	-0.059	0.031	0.024	0	0.01	0.021	-0.08
GLUL (UniProt P15104)	-0.027	-0.038	-0.061	0.062	0.015	-0.148	-0.035	-0.085	0.011	-0.112	0.059	-0.104	0.061	0.018	-0.009	0.04	-0.024	0.032	-0.012	-0.087
GUSB (UniProt P08236)	0.016	-0.013	0.218	-0.115	0.053	0.117	-0.059	-0.007	0.16	-0.136	-0.044	0.029	0.047	0.067	-0.066	0.049	0.148	-0.011	0.057	-0.059
HBA1 (UniProt P69905)	-0.013	0.138	0.029	0.017	0.044	0.01	0.156	0.345 (active)	-0.084	0.024	0.016	0.032	0.003	0.103	0.059	-0.031	0.007	-0.036	-0.037	0.012
HBQ1 (UniProt P09105)	0.028	0.046	0.054	-0.004	0.102	-0.043	0.12	0.117	-0.125	0.039	0.058	-0.048	-0.043	0.006	0.014	-0.05	0.032	-0.047	-0.119	0.021
GLUD2 (UniProt P49448)	0.234	0.02	0.478 (active)	0.21	-0.021	-0.031	0.265 (active)	-0.028	0.079	0.041	-0.086	-0.03	-0.006	0.027	-0.053	-0.051	-0.07	-0.136	-0.008	-0.017
HIST2H3A (UniProt Q71DI3)	0.198	-0.183	-0.054	-0.068	0.215	-0.032	-0.258	-0.054	0.031	-0.037	0.032	0.286	0.46	-0.077	0.196	0.442	0.006	-0.084	0.07	-0.02
FUCA1 (UniProt P04066)	-1.16 (active)	-0.001	-0.011	-0.01	-0.009	-0.014	-0.054	0.011	-0.001	-0.008	0.028	-0.028	-0.519 (active)	-0.03	0.014	0.015	0.096	0.019	-0.043	-0.372 (active)
GGT7 (UniProt Q9UJ14)	-0.081	-0.038	0.026	0.015	-0.02	-0.03	0.063	0.018	0.001	0.021	-0.034	0.04	-0.076	0.288 (active)	-0.081	0.062	0.058	-0.009	-0.061	0.002
GTF2E1 (UniProt P29083)	0.014	0.037	-0.112	-0.168	-0.173	-0.032	0.02	0.093	-0.13	0.05	-0.038	-0.118	-0.122	-0.198	0.054	0.095	0.073	0.06	-0.134	-0.124
HTATIP2 isoform 3 (UniProt Q9BUP3)	-0.143	-0.016	0.116	-0.056	-0.046	-0.002	0.031	0.067	0.106	-0.063	-0.047	0.036	-0.07	-0.037	-0.006	0.038	0.05	0.01	-0.066	-0.045
GPKOW (UniProt Q92917)	-0.025	0.086	-0.057	-0.207	-0.326 (active)	-0.025	0.114	0.139	-0.071	0.126	-0.014	0	-0.096	-0.216	0.042	0.122	0.048	-0.078	-0.061	-0.01
GOLGB1 isoform 2 (UniProt Q14789)	-0.022	-0.03	-0.054	0.018	0.08	-0.078	-0.077	0	0.014	0.017	0.106	-0.062	-0.044	0.026	0.024	-0.019	-0.008	0.009	0.039	0.167
IFT74 (UniProt Q96LB3)	-0.095	0.015	0.166	0.063	0.057	0.008	0.015	-0.053	-0.052	0.186	0.035	0.009	0.135	0.045	-0.091	0.101	0.171	-0.187	-0.021	0.06
GNB2 (UniProt P62879)	0.12	-0.002	0.077	-0.018	0.057	-0.012	0.028	-0.032	0.003	-0.028	-0.073	-0.012	0.022	-0.014	-0.037	-0.047	-0.01	0.028	-0.075	-0.049
